Calls of active or inactive are those of the source.
assay: growth of efflux-deficient E. coli DRC39 – strain DRC39, OD650, 48 h, E. coli filamentation inducers, primary screen (AID 1179);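 further: screen aims at cell division blockers that make cells filament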; conditions: E. coli DRC39 delta-acrAB growth, higher = more signal, called active from +8 up or from −8 down

Row | Structure (SMILES) | z-score
1 | CC(=O)OC[C@H]1O[C@@H](ON=C2[C@H]3CCn4c(=O)n(-c5ccccc5)c(=O)n4[C@H]3[C@H](O)[C@@H]3O[C@H]23)[C@H](OC(C)=O)[C@@H](OC(C)=O)[C@@H]1OC(C)=O | 0.381 (inactive)
2 | CCOC(=O)[C@H](CC(C)C)NC(=O)CCC1CC(OC(=O)NCc2ccc3c(c2)OCO3)CC2(CCCC(COC(=O)NCCOC)O2)O1 (stereo partly specified) | -1.31 (inactive)
3 | O=C1C[C@@H](O)[C@@H](O)[C@@H]2[C@@H]3C(=O)N(c4ccc(F)cc4F)C(=O)[C@@H]3CC[C@H]12 | -1.31 (inactive)
4 | CCOC(=O)CCN1C(=O)[C@H]2[C@@H]3C(=CC[C@H]2C1=O)C(=O)[C@H]1O[C@H]1[C@H]3O | 0.322 (inactive)
5 | O=C1CCCC=C1C(O)C1CCCCC1 (stereo unspecified) | 0.456 (inactive)
6 | CCN1C(=O)[C@H]2[C@H]3[C@H](O)[C@H](O)CC(=NOC[C@@H](O)[C@H]4O[C@@H]5OC(C)(C)O[C@@H]5[C@H]4O)[C@@H]3CC[C@H]2C1=O | 0.144 (inactive)
7 | COc1ccc(COC(=O)NN=C2C[C@@H](O)[C@@H](O)[C@@H]3[C@@H]4C(=O)N(Cc5ccccc5)C(=O)[C@@H]4CC[C@@H]23)cc1 | 0.935 (inactive)
8 | C[C@H]1CC[C@H]2C(=O)OC(COc3ccc(C(C)(C)C)cc3)CN2[C@@H]1c1ccc(Br)cc1 (stereo partly specified) | 0.662 (inactive)
9 | COCCNC(=O)OCC1CCCC2(CC(OC(=O)NCc3cccc4ccccc34)CC(CCC(=O)N[C@@H](C)C(=O)OC)O2)O1 (stereo partly specified) | 0.812 (inactive)
10 | CC(C)CON=C1[C@H]2CCn3c(=O)n(C)c(=O)n3[C@H]2[C@H](O)[C@@H]2O[C@H]12 | -0.0718 (inactive)
11 | CO[C@H]1COC(=O)[C@H](CCSC)NC(=O)CC=C[C@@H](C)[C@H](OC)COC(=O)[C@@H](OCc2ccccc2)C=C[C@@H]1C | 0.238 (inactive)
12 | CC(CCN1CCCCc2nc(C)c(C)cc21)=NOC[C@@H](O)[C@H]1O[C@@H]2OC(C)(C)O[C@@H]2[C@H]1O | -0.887 (inactive)
13 | CC(C)(C)N1C(=O)[C@H]2[C@H]3[C@H](O)[C@H](O)CC(=NOC[C@@H](O)COCc4ccco4)[C@@H]3CC[C@H]2C1=O | -0.253 (inactive)
14 | C=CC[C@@H]1C=C[C@H](ON=C2C[C@@H](O)[C@@H](O)[C@@H]3[C@@H]4C(=O)N(CC)C(=O)[C@@H]4CC[C@@H]23)[C@@H](CO)O1 | -1.5 (inactive)
15 | CCOC(=O)NN=C1C[C@@H](O)[C@@H](O)[C@@H]2[C@@H]3C(=O)N(CC)C(=O)[C@@H]3CC[C@H]12 | 0.388 (inactive)

assay: viability profiling in RPMI8226 myeloma cells – cell-based, resazurin fluorescence, basal, 24 h, PK04 Diversity Set, profiling panel (AID 1180); conditions: higher = more signal;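 further: RPMI8826 multiple myeloma cell line at 5000 cells per well; test concentration not given here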

Row | Structure (SMILES) | z-score
16 | COC(=O)[C@H](C)NC(=O)CCC1CC(OC(=O)NCc2cccc3ccccc23)CC2(CCCC(COC(=O)NCCc3ccccc3OC)O2)O1 (stereo partly specified) | -0.472
17 | CO[C@@H](C(C)C)[C@@H](C)C1OC(=O)CC1O (stereo partly specified) | -1.17
18 | COc1ccc(COC(=O)NN=C2C[C@@H](O)[C@@H](O)[C@@H]3[C@@H]4C(=O)N(C[C@@H]5CCCO5)C(=O)[C@@H]4CC[C@H]23)cc1 | -0.631
19 | COC(=O)[C@H](C)NC(=O)CCC1CC(OC(=O)NCCc2ccc(F)cc2)CC2(CCCC(COC(=O)NCCc3ccccc3OC)O2)O1 (stereo partly specified) | 0.833
20 | CON=C(C)CCN1CCCCc2nc(C)c(C)cc21 | 0.6
21 | CC(C)C(=O)N[C@H]1CCCN1C(=O)C=Cc1ccccc1 | -1.03
22 | C#CCCCON=C1C[C@@H](O)[C@@H](O)[C@@H]2[C@@H]3C(=O)N(C[C@@H]4CCCO4)C(=O)[C@@H]3CC[C@@H]12 | 0.199
23 | COc1ccc(COC(=O)NN=C2C[C@@H](O)[C@@H](O)[C@@H]3[C@@H]4C(=O)N(C5CCCCC5)C(=O)[C@@H]4CC[C@@H]23)cc1 | -0.481
24 | CCOC(=O)[C@H](CC(C)C)NC(=O)CCC1CC(OC(=O)NCc2ccc3c(c2)OCO3)CC2(CCCC(COC(=O)NCCc3ccc(Cl)cc3)O2)O1 (stereo partly specified) | 1.13
25 | CC(CCC(=O)OC[C@H]1O[C@H](C#Cc2ccccc2)C=C[C@@H]1Oc1ccc(C)cc1)=NO[C@@H](C)c1cc(-c2c(C)cc(C)cc2C)no1 | 0.838
26 | COC(=O)[C@H](C)NC(=O)CC=C[C@@H](C)[C@@H]1C=C[C@H](O)[C@@H](CO)O1 | -0.845
27 | C[C@H]1CC[C@@H](C(=O)O)N[C@@H]1c1cccc(N2CCCC2=O)c1 | -0.652
28 | CO[C@@H]1[C@H](O)CO[C@H]1C=Cc1ccccc1 | 0.941
29 | COC(=O)[C@H](C)NC(=O)CCC1CC(OC(=O)NCCc2ccc(F)cc2)CC2(CCCC(COC(=O)NCc3ccccc3)O2)O1 (stereo partly specified) | 1.07
30 | CC(C)CON=C1C[C@@H](O)[C@@H](O)[C@@H]2[C@@H]3C(=O)N(c4ccc(F)cc4F)C(=O)[C@@H]3CC[C@@H]12 | -0.226
31 | O=C1C=C[C@@H](O)[C@@H]2[C@@H]3C(=O)N(Cc4ccc5c(c4)OCO5)C(=O)[C@@H]3CC[C@@H]12 | 0.422
32 | CC[C@@H](c1ccccc1)n1c(=O)n2n(c1=O)[C@H]1[C@H](O)[C@@H]3O[C@@H]3C(=NOCc3ccccc3)[C@H]1CC2 | -2.34
33 | CC(=O)OC[C@H]1O[C@H](CC=NOC[C@@H](O)COCc2ccco2)C=C[C@@H]1OC(C)=O | 0.396

Row | Structure (SMILES) | z-score
34 | C[C@H]1C=CCC(=O)OC[C@H](C)C(=O)N2CCC[C@H]2C(=O)OC1 | 0.818
35 | CC(C)CON=C1C[C@@H](O)[C@@H](O)[C@@H]2[C@@H]3C(=O)N(Cc4ccc5c(c4)OCO5)C(=O)[C@@H]3CC[C@@H]12 | -0.0253
36 | CCOC(=O)CCN1C(=O)[C@H]2[C@H]3[C@H](O)[C@H](O)CC(=NNC(=O)OCC)[C@H]3CC[C@H]2C1=O | -0.0651
37 | CC(=O)OC[C@H]1O[C@@H](ON=C2[C@H]3CCn4c(=O)n(-c5ccccc5)c(=O)n4[C@H]3[C@H](O)[C@@H]3O[C@H]23)[C@H](OC(C)=O)[C@@H](OC(C)=O)[C@@H]1OC(C)=O | -1.1
38 | CCOC(=O)[C@H](CC(C)C)NC(=O)CCC1CC(OC(=O)NCc2ccc3c(c2)OCO3)CC2(CCCC(COC(=O)NCCOC)O2)O1 (stereo partly specified) | 0.912
39 | O=C1C[C@@H](O)[C@@H](O)[C@@H]2[C@@H]3C(=O)N(c4ccc(F)cc4F)C(=O)[C@@H]3CC[C@H]12 | -0.413
40 | CCOC(=O)CCN1C(=O)[C@H]2[C@@H]3C(=CC[C@H]2C1=O)C(=O)[C@H]1O[C@H]1[C@H]3O | -2.2
41 | O=C1CCCC=C1C(O)C1CCCCC1 (stereo unspecified) | 0.289
42 | CCN1C(=O)[C@H]2[C@H]3[C@H](O)[C@H](O)CC(=NOC[C@@H](O)[C@H]4O[C@@H]5OC(C)(C)O[C@@H]5[C@H]4O)[C@@H]3CC[C@H]2C1=O | -0.767
43 | COc1ccc(COC(=O)NN=C2C[C@@H](O)[C@@H](O)[C@@H]3[C@@H]4C(=O)N(Cc5ccccc5)C(=O)[C@@H]4CC[C@@H]23)cc1 | 1.12
44 | C[C@H]1CC[C@H]2C(=O)OC(COc3ccc(C(C)(C)C)cc3)CN2[C@@H]1c1ccc(Br)cc1 (stereo partly specified) | -0.317
45 | COCCNC(=O)OCC1CCCC2(CC(OC(=O)NCc3cccc4ccccc34)CC(CCC(=O)N[C@@H](C)C(=O)OC)O2)O1 (stereo partly specified) | 0.79
46 | CC(C)CON=C1[C@H]2CCn3c(=O)n(C)c(=O)n3[C@H]2[C@H](O)[C@@H]2O[C@H]12 | -0.347
47 | CO[C@H]1COC(=O)[C@H](CCSC)NC(=O)CC=C[C@@H](C)[C@H](OC)COC(=O)[C@@H](OCc2ccccc2)C=C[C@@H]1C | 0.519
48 | CC(CCN1CCCCc2nc(C)c(C)cc21)=NOC[C@@H](O)[C@H]1O[C@@H]2OC(C)(C)O[C@@H]2[C@H]1O | -0.216
49 | CC(C)(C)N1C(=O)[C@H]2[C@H]3[C@H](O)[C@H](O)CC(=NOC[C@@H](O)COCc4ccco4)[C@@H]3CC[C@H]2C1=O | 0.589
50 | C=CC[C@@H]1C=C[C@H](ON=C2C[C@@H](O)[C@@H](O)[C@@H]3[C@@H]4C(=O)N(CC)C(=O)[C@@H]4CC[C@@H]23)[C@@H](CO)O1 | -0.216
51 | CCOC(=O)NN=C1C[C@@H](O)[C@@H](O)[C@@H]2[C@@H]3C(=O)N(CC)C(=O)[C@@H]3CC[C@H]12 | -1.04

From PubChem BioAssay
